BoNT A protease: BoNT A light chain protease inhibition; multiplex microsphere protease substrate cleavage, flow cytometry; inhibition, % at 10 µM; 360,000 compounds, 0.17% hits; AID 588499
BoNT-F LC inh: inhibitors of Botulinum neurotoxin F light chain protease. Multiplex microsphere protease cleavage assay, flow cytometry. inhibition, % at 10 µM. 360,000 compounds, 0.22% hits; in the data active means inhibition above about 35%, passing the limit was not always enough; inconclusive means no clear call, values can overlap the other calls
Autofluor counter: compound fluorescence in toxin protease inhibitor counterscreen. fluorescence intensity (concentration not given with the values). AID 624483. 360,000 compounds, 3.1% hits. compound autofluorescence counterscreen, microsphere flow cytometry; active compounds read high; in the data active means fluorescence intensity above about 16000; inconclusive means no clear call, values can overlap the other calls
Anthrax LF inh2: blocks Bacillus anthracis lethal factor protease; 360,000 compounds, 0.12% hits; multiplex microsphere protease cleavage assay, LF; P15917; inhibition, % at 10 µM
Target sequence (P15917 whole entry, looked up): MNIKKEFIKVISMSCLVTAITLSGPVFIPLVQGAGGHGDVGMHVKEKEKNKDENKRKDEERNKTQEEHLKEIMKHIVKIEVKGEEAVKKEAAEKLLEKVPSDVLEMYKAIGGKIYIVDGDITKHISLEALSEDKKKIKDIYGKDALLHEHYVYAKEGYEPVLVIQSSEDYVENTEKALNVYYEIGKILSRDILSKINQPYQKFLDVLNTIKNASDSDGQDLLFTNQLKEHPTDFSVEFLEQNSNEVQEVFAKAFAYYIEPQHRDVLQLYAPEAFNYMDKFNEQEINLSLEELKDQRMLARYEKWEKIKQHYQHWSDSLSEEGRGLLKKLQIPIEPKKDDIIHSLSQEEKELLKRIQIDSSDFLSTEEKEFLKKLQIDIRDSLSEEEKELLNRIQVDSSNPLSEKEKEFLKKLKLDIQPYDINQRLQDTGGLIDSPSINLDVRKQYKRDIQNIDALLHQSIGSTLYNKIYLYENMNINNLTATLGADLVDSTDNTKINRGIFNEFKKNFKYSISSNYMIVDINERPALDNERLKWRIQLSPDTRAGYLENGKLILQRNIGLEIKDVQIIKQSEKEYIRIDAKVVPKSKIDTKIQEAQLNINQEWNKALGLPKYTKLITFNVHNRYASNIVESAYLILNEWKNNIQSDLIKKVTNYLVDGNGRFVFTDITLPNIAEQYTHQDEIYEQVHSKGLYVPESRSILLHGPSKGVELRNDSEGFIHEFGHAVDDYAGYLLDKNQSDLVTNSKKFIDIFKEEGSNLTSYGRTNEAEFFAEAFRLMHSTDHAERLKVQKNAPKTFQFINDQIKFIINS
BJeLR viability: BJeLR cell viability loss; BJeLR (HRASV12) viability, CellTiter-Glo ATP luminescence, 48 h; inhibition, % (no concentration beside the values); 300,000 compounds, 0.17% hits; AID 1554; in the data active means inhibition above about 50%; inconclusive means no clear call, values can overlap the other calls
SARS 3CLpro inh: SARS-CoV 3CLpro protease inhibition | recombinant SARS-CoV 3CLpro, quenched FRET peptide cleavage | inhibition, % at 6 µM | 290,000 compounds, 0.14% hits | AID 1706; in the data active means inhibition above about 12%
Large screens that a line does not name were inactive. A selection: hits, their analogues and other compounds. The true share with any hit is near 3.6%. Unless noted, no stated cut-off is given here; in the data, active means inhibition above about 30%; inconclusive means no clear call, values can overlap the other calls; inactive means below that.

Cc1cccc(OCc2n[nH]c(=S)o2)c1	Autofluor counter 24801
CC(C)(C)SCCNC(=O)CN(c1ccc(F)cc1)S(C)(=O)=O	none
CCN(c1cccc(C)c1)S(=O)(=O)c1cccc(C(=O)O)c1	Autofluor counter 23200
CC1(C)OC(=O)C(=CNc2cccc(O)c2)C(=O)O1	none
Cc1sc2nc(SCC(=O)NCCOCCO)n(C)c(=O)c2c1C	Autofluor counter 21931 (no result: BJeLR viability)
Cc1ccc(-c2ccc(S(=O)(=O)N3CCN(C)CC3)cc2)cc1	Autofluor counter 21880
COc1cccc(C(c2c(O)nc(SC)n(C)c2=O)c2c(O)nc(SC)n(C)c2=O)c1	Autofluor counter 21226
O=C(c1ccco1)N1CCN(C2CC(=O)N(c3ccc4c(c3)OCO4)C2=O)CC1 (stereo unspecified)	Autofluor counter 22383
COc1ccccc1N(C(=O)c1snc(C(N)=O)c1N)C(C(=O)NC1CCCC1)c1ccc(N(C)C)cc1 (stereo unspecified)	none
CCOC(=O)c1c(C)[nH]c(C)c1C(=O)COC(=O)c1nn(CC)c(=O)c2ccccc12	none (no result: BJeLR viability, SARS 3CLpro inh)
CS(=O)(=O)NCCOc1ccc(S(=O)(=O)N2CCCc3ccccc32)cc1	none
COc1ccc(C(=O)c2c[nH]c(C(=O)NCCCn3ccnc3)c2)cc1	none
CC(C)Oc1ccc(S(=O)(=O)N2CCCCC2)cc1NC(=O)C1CCC1	none (no result: SARS 3CLpro inh)
CCC(=O)N1CCN(c2ccc(Cl)cc2NC(=O)c2ccc(N3CCCC3)c([N+](=O)[O-])c2)CC1	Autofluor counter 18754
CCCC(=O)Nc1cccc(-c2nc3ccccc3o2)c1	none
COC(=O)c1ccc(CC2(C)C(=O)Nc3ccc(-c4cccc(C(F)(F)F)c4)cc32)o1 (stereo unspecified)	none (no result: BJeLR viability, SARS 3CLpro inh)
Cc1cccc(NC(=O)C2CCN(c3nccc(C)n3)CC2)c1	BoNT A protease inconclusive, Autofluor counter 20388
COc1ccc(C2c3c(ccc4ccccc34)Oc3ncn4nc(Cc5ccccc5)nc4c32)cc1OC (stereo unspecified)	none
CCCc1cc(C(=O)NNC(=S)NCc2ccccc2)cs1	Autofluor counter 22370
Cc1cccc(NC(=O)c2ccc(N3CCCCC3)c([N+](=O)[O-])c2)n1	BoNT A protease inconclusive, Autofluor counter 24725
COc1cccc(-c2n[nH]c(=S)n2Cc2ccco2)c1OC	Autofluor counter 20736
CC(C)[C@H](NC(=O)c1ccccc1)C(=O)OCC(=O)c1ccc2c(c1)NC(=O)CO2	Autofluor counter 23418
CCOC(=O)C1CCCN(CCC(=O)Nc2cccc(Cl)c2C)C1 (stereo unspecified)	none
COCCNC(=O)c1ccc2c(c1)nc(C)n2-c1cccc(Cl)c1	none
Cc1nn(Cc2ccccc2)c(Cl)c1C(=O)NCc1ccc(C)n1C	BoNT A protease inconclusive, Autofluor counter 19508
Cc1ccc(Oc2ccc(NC(=O)CCC(=O)OCC(=O)c3cccs3)cc2)cc1C	Autofluor counter 16284
COc1ccc(C(=O)Nc2cccc(C(=O)NCc3ccco3)c2)cc1	none
CCOCCCN(C(=O)CNC(=O)c1ccco1)C(C(=O)NC1CCCC1)c1cccc(OC)c1 (stereo unspecified)	none
CCc1c(C)nc2cc(-c3ccccc3)[nH]n2c1=O	BoNT-F LC inh 36
O=C(CN1CCN(Cc2ccc(Cl)cc2)C1=O)NCCCN1CCOCC1	none
Cc1ccc(S(=O)(=O)NCCC(=O)N2CCN(c3ccccc3)CC2)cc1C	none (no result: BJeLR viability, SARS 3CLpro inh)
O=C(NC1CC1)C1CCN(Cc2cnn(-c3ccccc3)c2-n2cccc2)CC1	Autofluor counter 23345
Cc1ccc(S(=O)(=O)N2CCN(S(=O)(=O)c3ccccc3)C2)cc1	Autofluor counter 21096
Oc1cc2ccccc2cc1-c1n[nH]c(=S)n1Cc1ccco1	none
O=[N+]([O-])c1nn(-c2cccc(Cl)c2)n(O)c1=NCc1cccnc1	BoNT-F LC inh 35.0
CSc1nc(-c2ccccc2)ccc1C(N)=O	BoNT A protease inconclusive, Autofluor counter 21978
Cc1ccc(C)n1-c1ccc(N2CCOCC2)nc1	Autofluor counter 22547
CN(C)S(=O)(=O)N1CCN(S(=O)(=O)c2ccccc2)CC1	Autofluor counter 20194
CCOCCCNC(=O)CS(=O)(=O)Cc1nc(-c2cccc(OC)c2)oc1C	BoNT A protease inconclusive, Autofluor counter 21852
Cc1ccc(N(CC(O)CN2C(=O)NC(C)(C)C2=O)S(=O)(=O)c2ccc(C)cc2)cc1 (stereo unspecified)	none
NC(=O)c1sc2nc(-c3ccccc3)ccc2c1N	none
Cc1nnc(NC(=O)c2sc3nc(-c4cccs4)cc(C(F)(F)F)c3c2N)s1	none
COc1ccc(NC(=O)N2CCC(CO)(CC3CCCCO3)CC2)c(OC)c1 (stereo unspecified)	none
Cc1cc(S(=O)(=O)Nc2c(C)ccc3nsnc23)ccc1F	Autofluor counter 16194 (no result: BJeLR viability)
Cc1ccc(NC(=O)CC2CCCC2)c(Br)c1	none
CC(=O)Nc1ccc(NC(=O)C(C)OC(=O)c2cccs2)cc1 (stereo unspecified)	none (no result: BJeLR viability, SARS 3CLpro inh)
